Reference: PubChem BioAssay (NCATS)
Inconclusive results are not listed. Active and inactive are the calls of the source. Unless noted, calls follow the shape of the dose curve; as a rule, active = well fitted curve in either direction with a large enough effect (not every such curve was filed as active); inconclusive = small, poorly fitted or top-dose-only effect, or another doubt; inactive = flat fitted curve, though single readings scatter.

Columns and labels:
[1] = target: Lysosomal acid glucosylceramidase (Homo sapiens) (UniProt P04062); test: Glucocerebrosidase-p2 (AID 348; in the data active = potency below about 10 µM; also: potency is read from the fitted curve at half-maximal effect); conditions: purified GBA, blue fluorogenic substrate, 40 min
Lysosomal acid glucosylceramidase (Homo sapiens), sequence (P04062 whole entry, looked up): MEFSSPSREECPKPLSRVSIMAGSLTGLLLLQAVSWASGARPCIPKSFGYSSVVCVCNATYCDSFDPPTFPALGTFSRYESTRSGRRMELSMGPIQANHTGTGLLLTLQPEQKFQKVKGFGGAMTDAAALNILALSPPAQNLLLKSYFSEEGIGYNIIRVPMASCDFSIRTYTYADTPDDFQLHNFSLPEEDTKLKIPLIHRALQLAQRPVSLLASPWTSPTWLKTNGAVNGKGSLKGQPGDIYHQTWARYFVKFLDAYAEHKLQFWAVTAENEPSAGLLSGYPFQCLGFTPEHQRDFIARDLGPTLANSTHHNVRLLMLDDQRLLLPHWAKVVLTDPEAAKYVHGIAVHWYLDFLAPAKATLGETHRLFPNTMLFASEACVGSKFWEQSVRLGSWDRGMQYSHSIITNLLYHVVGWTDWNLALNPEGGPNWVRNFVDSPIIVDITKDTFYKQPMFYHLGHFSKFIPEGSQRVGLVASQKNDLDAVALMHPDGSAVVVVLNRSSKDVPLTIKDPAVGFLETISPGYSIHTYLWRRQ
Outline: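 Normal human glucocerebrosidase (0.2 nM) with blue fluorogenic substrate (80 uM final) in citrate/phosphate pH 5.9 with 10mM sodium taurocholate, 0.01% tween-20; 40 min RT, NaOH/glycine stop; fluorescence Ex 365/Em 440; AC50 from a titration from 0.6 nM upwards.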

[2] = AP1 Signaling Pathway (AID 357); conditions: ME-180 AP-1-bla reporter, EGF-induced, beta-lactamase ratio, 5 h; at 7.69 µM (top of the series) unless noted; also: % is scaled to controls: 0 for no effect and ±100 for the full control effect
Outline: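 ME-180 cells with beta-lactamase reporter under AP-1 response element, stimulated with EC50 EGF; compounds tested in titration series, 5 h at 37 °C. CCF4 substrate added 2.5 h at room temperature; 460/530 nm emission ratio gave %activity and AC50.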

[3] = target: Cytochrome P450 1A2 (Homo sapiens) (UniProt P05177); test: p450-cyp1a2 (AID 410; calls by dose curve; also: potency is read from the fitted curve at half-maximal effect;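 as to activity change, negative = inhibition: -100% = full effect of reference inhibitor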); conditions: recombinant CYP1A2, luciferin-ME demethylation, luminescence; series mostly up to 57 µM
Cytochrome P450 1A2 (Homo sapiens), sequence (P05177 whole entry, looked up): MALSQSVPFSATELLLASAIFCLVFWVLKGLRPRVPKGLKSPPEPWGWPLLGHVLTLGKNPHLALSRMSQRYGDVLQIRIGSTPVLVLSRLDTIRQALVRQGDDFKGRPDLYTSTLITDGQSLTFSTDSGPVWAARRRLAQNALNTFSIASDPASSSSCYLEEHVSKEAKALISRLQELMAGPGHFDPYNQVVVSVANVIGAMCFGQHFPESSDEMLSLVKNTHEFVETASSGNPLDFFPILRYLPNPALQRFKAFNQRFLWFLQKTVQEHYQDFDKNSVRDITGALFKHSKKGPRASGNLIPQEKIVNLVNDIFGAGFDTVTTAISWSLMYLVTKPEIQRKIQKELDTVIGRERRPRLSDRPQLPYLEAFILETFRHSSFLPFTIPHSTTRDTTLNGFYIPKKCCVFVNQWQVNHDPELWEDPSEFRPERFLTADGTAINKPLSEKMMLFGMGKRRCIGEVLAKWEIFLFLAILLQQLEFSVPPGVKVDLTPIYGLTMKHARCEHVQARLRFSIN
Outline: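 20nM CYP1A2, 100uM Luciferin-ME (=Km), 100mM KPO4; cpd 10 min RT; +NADPH regen, 60 min RT; stop/detect 20 min; luminescence. Normalized to furafylline 57 uM = full inhibition.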

[4] = Stat Signaling Pathway (AID 446); conditions: ME-180 SIE beta-lactamase reporter, IL-6 stimulated, 5 h; at 7.69 µM (top of the series) unless noted;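 also: ME-180 cervical cancer cells given 40 pM IL-6 alongside compound; SIE-controlled beta-lactamase reporter measured as 460/530 nm FRET emission ratio; % is scaled to controls: 0 for no effect and ±100 for the full control effect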
Outline: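 Emission at 460 and 530 nm (excitation 405 nm) reports SIE-controlled beta-lactamase in ME-180 cells. Cells received compound with 40 pM IL-6 for 5 hrs at 37 C; data scaled between 300 pM IL-6 and 125 nM JAK-inhibitor controls.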

[5] = target: Glucocorticoid receptor (Homo sapiens) (UniProt P04150); test: GR-EFC Redistribution (AID 451; calls by dose curve; also: potency is read from the fitted curve at half-maximal effect); conditions: CHO-K1 GR-EFC translocation, beta-gal luminescence, 2 h
Glucocorticoid receptor (Homo sapiens), sequence (P04150 whole entry, looked up, the tested form may be a part): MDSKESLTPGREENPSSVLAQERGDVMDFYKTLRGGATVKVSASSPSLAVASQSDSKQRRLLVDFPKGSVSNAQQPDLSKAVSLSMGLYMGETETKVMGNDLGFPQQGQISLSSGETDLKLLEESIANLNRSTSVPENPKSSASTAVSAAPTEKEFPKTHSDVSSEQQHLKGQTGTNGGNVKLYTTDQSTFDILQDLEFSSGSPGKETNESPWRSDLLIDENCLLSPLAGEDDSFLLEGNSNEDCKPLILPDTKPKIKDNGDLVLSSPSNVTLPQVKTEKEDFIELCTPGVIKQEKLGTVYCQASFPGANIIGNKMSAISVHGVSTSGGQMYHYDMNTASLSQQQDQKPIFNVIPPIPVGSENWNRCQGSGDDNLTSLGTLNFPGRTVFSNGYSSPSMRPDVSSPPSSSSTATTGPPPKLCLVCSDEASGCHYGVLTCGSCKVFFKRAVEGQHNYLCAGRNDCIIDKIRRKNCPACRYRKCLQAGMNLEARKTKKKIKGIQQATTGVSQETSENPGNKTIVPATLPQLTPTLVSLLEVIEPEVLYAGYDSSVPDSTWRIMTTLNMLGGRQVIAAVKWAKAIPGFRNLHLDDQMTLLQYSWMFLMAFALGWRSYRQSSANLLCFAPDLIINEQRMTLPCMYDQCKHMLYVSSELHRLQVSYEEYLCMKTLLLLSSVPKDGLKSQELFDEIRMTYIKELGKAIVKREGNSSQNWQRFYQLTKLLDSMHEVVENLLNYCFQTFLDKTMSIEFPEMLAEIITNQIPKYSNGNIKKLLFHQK
Outline: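 Translocation of GR-ED fusion to nuclear EA restores b-gal, read by luminescence after 1 h room-temperature detection. Engineered CHO-K1 biosensor cells, 1,000/well, exposed 2 h at 37 C to titrations up to 46 uM final.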

[6] = target: Mitogen-activated protein kinase 10 (Mus musculus) (UniProt Q61831); test: JNK3 AlphaScreen Assay (AID 530); conditions: JNK3 lysate, c-Jun phosphorylation; series mostly up to 57.1 µM;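 also: kinase came from lysate of stimulated human HepG2 cells; signal reports phosphorylation of biotinylated GST-cJun 1-79 at Ser73 with 10 µM ATP; % is scaled to controls: 0 for no effect and ±100 for the full control effect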
Outline: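 Kinase buffer: 20 mM Tris-HCl pH 7.6, 10 mM MgCl2, 1 mM DTT, 0.1 mM Na3VO4, 0.01% Tween-20; ATP 10 uM. Substrate biotin-GST-cJun(1-79), enzyme from activated HepG2 lysates. Detection by Ser73 phospho-antibody AlphaScreen.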

[7] = target: 3',5'-cyclic-AMP phosphodiesterase 4B (Homo sapiens) (UniProt Q07343); test: qHTS Assay for Inhibitors of PDE-IV (AID 607; active = well fitted activation curve with a large enough effect in the main read-out, with a control signal flat, not every such curve was filed as active; also: % of control where 0% means no effect); conditions: HEK293 ACTOne CNG channel cells, membrane potential fluorescence; series mostly up to 22.9 µM
3',5'-cyclic-AMP phosphodiesterase 4B (Homo sapiens), sequence (Q07343 whole entry, looked up): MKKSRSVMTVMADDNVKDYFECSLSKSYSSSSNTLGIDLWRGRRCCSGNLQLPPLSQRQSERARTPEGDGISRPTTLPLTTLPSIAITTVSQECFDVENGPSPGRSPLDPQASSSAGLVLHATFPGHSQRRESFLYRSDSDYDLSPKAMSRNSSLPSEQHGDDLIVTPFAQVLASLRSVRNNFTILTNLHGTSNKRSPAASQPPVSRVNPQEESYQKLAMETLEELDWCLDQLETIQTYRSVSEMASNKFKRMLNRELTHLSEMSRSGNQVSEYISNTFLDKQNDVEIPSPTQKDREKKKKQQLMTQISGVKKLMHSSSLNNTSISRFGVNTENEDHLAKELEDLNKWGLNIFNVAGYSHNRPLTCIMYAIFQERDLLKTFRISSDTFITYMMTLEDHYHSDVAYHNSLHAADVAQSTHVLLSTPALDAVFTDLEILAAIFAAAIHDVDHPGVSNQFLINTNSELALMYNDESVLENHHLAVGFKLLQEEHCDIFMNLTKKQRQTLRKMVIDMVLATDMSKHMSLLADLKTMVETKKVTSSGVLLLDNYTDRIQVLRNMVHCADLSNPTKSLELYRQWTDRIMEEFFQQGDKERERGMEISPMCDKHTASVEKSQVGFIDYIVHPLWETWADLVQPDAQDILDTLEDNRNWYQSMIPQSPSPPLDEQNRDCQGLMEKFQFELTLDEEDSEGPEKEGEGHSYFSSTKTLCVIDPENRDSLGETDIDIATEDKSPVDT
Outline: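 The readout is membrane depolarisation from a cAMP-sensing CNG channel, detected with a potential dye at ex 535/em 590. Cells were HEK293-derived (endogenous PDE-IV) at 1000 cells/well, titrated up to 22.9 uM final.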

[8] = target: Cytochrome P450 3A4 (Homo sapiens) (UniProt P08684); test: qHTS Assay for Activators of Cytochrome P450 3A4 (AID 885; active = well fitted curve in the direction sought with a large enough effect; an effect the other way counts as inactive or inconclusive; also: nearly all actives have a fitted effect of over 65% in size; also: potency is read from the fitted curve at half-maximal effect); conditions: recombinant CYP3A4, Luciferin-PPXE luminescence, 60 min; series mostly up to 57.1 µM
Cytochrome P450 3A4 (Homo sapiens), sequence (P08684 whole entry, looked up): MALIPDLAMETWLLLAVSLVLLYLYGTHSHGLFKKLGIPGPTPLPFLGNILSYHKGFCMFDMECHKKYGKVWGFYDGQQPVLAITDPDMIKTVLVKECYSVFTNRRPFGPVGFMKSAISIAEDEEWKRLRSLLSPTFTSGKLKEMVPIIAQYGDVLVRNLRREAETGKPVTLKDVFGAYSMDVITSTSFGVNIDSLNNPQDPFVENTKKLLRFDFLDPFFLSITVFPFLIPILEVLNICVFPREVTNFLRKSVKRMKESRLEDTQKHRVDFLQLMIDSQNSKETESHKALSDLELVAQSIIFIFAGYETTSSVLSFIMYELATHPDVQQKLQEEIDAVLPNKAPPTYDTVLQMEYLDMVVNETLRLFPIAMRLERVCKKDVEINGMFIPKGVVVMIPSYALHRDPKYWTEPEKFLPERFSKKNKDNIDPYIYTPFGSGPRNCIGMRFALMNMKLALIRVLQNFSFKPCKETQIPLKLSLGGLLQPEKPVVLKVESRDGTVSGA
Outline: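 Activators are scored by enhanced luminescence from CYP3A4 conversion of luciferin-PPXE (25uM, equal to KM) to luciferin, after 60 min at RT with an NADPH-regenerating system.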

[9] = qHTS Assay for Lipid Storage Modulators (AID 1519; calls by dose curve); conditions: Drosophila S3 cells, BODIPY lipid droplet/cell ratio, laser cytometry, cells loaded with oleic acid; for activity change, negative = inhibition: at 57.5 µM (top of the series)
Outline: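 Cells seeded at 5,000 per well were treated with compounds over a concentration series and loaded with oleic acid (400 uM, as added). Lipid droplet fluorescence (488 nm excitation, 500-530 nm channel) was read by laser-scanning cytometry and normalized to 20 uM Triacsin C.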

[10] = Primary qHTS for small molecule stabilizers of the endoplasmic reticulum resident proteome: Secreted ER Calcium Modulated Protein (SERCaMP) assay (AID 1508630; active = well fitted curve in the direction sought with a large enough effect; an effect the other way counts as inactive or inconclusive; also: % is scaled to controls: 0 for no effect and ±100 for the full control effect); conditions: SH-SY5Y GLuc-SERCaMP (Gaussia luciferase released on ER calcium loss) secretion, thapsigargin, luminescence; series mostly up to 38.4 µM
Outline: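 The SH-SY5Y reporter protocol was run at 3 concentrations up to 38.3 uM (primary) or 11 concentrations (follow-up): 16 h compound, 100 nM thapsigargin for 4 h, then extracellular luciferase luminescence.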

[11] = target: Cytochrome P450 3A4 (Homo sapiens) (UniProt P08684); test: qHTS Assay for Inhibitors and Substrates of Cytochrome P450 3A4 (AID 884; active = well fitted curve in the direction sought with a large enough effect; an effect the other way counts as inactive or inconclusive; also: nearly all actives have a fitted effect of over 50% in size; also: potency is read from the fitted curve at half-maximal effect); conditions: recombinant CYP3A4, Luciferin-PPXE luminescence; series mostly up to 57.1 µM
Outline: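 Luminescent readout of luciferin produced by CYP3A4 (20 nM) dealkylation of Luciferin-PPXE, 25 uM (its KM). NADPH-driven reaction ran 60 min at RT after 10 min compound preincubation; data scaled to 57 uM ketoconazole as 100% inhibition.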

[12] = target: Cytochrome P450 2D6 (Homo sapiens) (UniProt P10635); test: qHTS Assay for Inhibitors and Substrates of Cytochrome P450 2D6 (AID 891; active = well fitted curve in the direction sought with a large enough effect; an effect the other way counts as inactive or inconclusive; also: potency is read from the fitted curve at half-maximal effect; nearly all actives have a fitted effect of over 60% in size); conditions: recombinant CYP2D6, luciferin-ME EGE luminescence; series mostly up to 57.1 µM
Cytochrome P450 2D6 (Homo sapiens), sequence (P10635 whole entry, looked up): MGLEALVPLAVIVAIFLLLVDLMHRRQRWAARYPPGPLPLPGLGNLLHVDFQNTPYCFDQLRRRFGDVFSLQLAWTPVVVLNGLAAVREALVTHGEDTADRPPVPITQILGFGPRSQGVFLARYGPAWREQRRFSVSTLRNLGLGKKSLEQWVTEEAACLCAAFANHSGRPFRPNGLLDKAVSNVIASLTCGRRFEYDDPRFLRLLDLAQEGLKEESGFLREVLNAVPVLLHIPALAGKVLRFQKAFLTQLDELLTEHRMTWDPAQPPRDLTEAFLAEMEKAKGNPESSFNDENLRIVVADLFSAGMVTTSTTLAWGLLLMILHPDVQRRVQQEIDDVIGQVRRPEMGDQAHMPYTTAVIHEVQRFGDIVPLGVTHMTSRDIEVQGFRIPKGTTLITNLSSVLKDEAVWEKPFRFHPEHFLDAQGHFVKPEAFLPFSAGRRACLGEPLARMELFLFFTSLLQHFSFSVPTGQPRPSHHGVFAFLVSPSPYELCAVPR
Outline: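 Luminescent read-out of luciferin formed by 5 nM human CYP2D6 demethylating 30 uM Luciferin-ME EGE (Km level) over 60 min at room temperature after NADPH regeneration addition. Data normalized to full inhibition by 1.43 uM quinidine.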

[13] = qHTS Assay for Identification of Small Molecule Agonists for Hypoxia Response Element Signaling Pathway (AID 914; active = well fitted activation curve with a large enough effect in the signal ratio, with a control signal flat, not every such curve was filed as active; the % refers to the signal ratio; also: % of control where 0% means no effect); conditions: ME-180 HRE-bla reporter, beta-lactamase ratio, CoCl2, 17 h; activation: stronger effect = higher value
Outline: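 ME-180 cells carrying an HRE-driven beta-lactamase reporter were treated with compounds in a titration series plus an EC50 level of CoCl2 for 17 h at 37 degrees Celsius; CCF4 readout as the 460nm/530nm ratio gave AC50 values.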

[14] = measured here: cell count channel max response
[15] = measured here: lipid channel max response

COc1ccc(C(=O)N2CCC3(CCCN(Cc4ccccc4OC)C3)CC2)cc1
-8.51%: max response [9, 14]
inactive: Potency [1] > 11.4 µM | activity change, negative = inhibition [2] 0.332% | Potency [3] | activity, negative = inhibition [4] -6.54% | Potency [5] > 46 µM | Potency [6] | Potency [7] | Potency [8] | activity change, negative = inhibition [9] -0.879% | outcome [10]
-6.45%: max response [9, 15]

Cn1cccc1C(=O)N1CCC[C@@]2(CCN(C(c3ccccc3)c3ccccc3)C2)C1
10.5%: max response [9, 14]
14.1%: max response [9, 15]
active: Potency [3] 20 µM
inactive: Potency [1] > 11.4 µM | activity change, negative = inhibition [2] 0.163% | activity, negative = inhibition [4] 9.39% | Potency [5] > 46 µM | Potency [6] | Potency [7] | Potency [8] | activity change, negative = inhibition [9] 0.948% | outcome [10]

N#Cc1cccc(NC(=O)N2CCC3(CC2)CCN(C(=O)c2cccc(F)c2)CC3)c1
6.66%: max response [9, 14]
active: Potency [8] 7.94 µM
inactive: Potency [1] > 11.4 µM | activity change, negative = inhibition [2] -11.8% | Potency [3] | activity, negative = inhibition [4] -7.8% | Potency [5] > 46 µM | Potency [6] | Potency [7] | Potency [11] | activity change, negative = inhibition [9] 5.01% | outcome [10]
13.2%: max response [9, 15]

COC(=O)N1CCC2(CCCN(Cc3nccs3)C2)CC1
inactive: Potency [1] > 11.4 µM | activity change, negative = inhibition [2] -9.45% | Potency [3] | activity, negative = inhibition [4] -5.19% | Potency [5] > 46 µM | Potency [6] | Potency [7] | Potency [8] | activity change, negative = inhibition [9] 5.26% | outcome [10]
2.22%: max response [9, 14]
10.9%: max response [9, 15]

CN1CCCC2(CCN(C(=O)c3cc(C(F)(F)F)cc(C(F)(F)F)c3)CC2)C1
inactive: Potency [1] > 11.4 µM | activity change, negative = inhibition [2] 5.94% | Potency [3] | activity, negative = inhibition [4] 4.14% | Potency [5] > 46 µM | Potency [6] | Potency [7] | Potency [8] | activity change, negative = inhibition [9] 3.25% | outcome [10]
23.1%: max response [9, 15]
17.7%: max response [9, 14]

Cc1noc(C)c1C(=O)N1CCC2(CCCN(Cc3ccccc3)C2)CC1
21.7%: max response [9, 15]
15.8%: max response [9, 14]
inactive: Potency [1] > 11.4 µM | activity change, negative = inhibition [2] 3.01% | Potency [3] | activity, negative = inhibition [4] 4.66% | Potency [5] > 46 µM | Potency [6] | Potency [7] | Potency [8] | activity change, negative = inhibition [9] 4.04% | outcome [10]

O=C(Oc1ccccc1)N1CCC2(CC1)CN(c1ccccn1)C2
inactive: Potency [1] > 11.4 µM | activity change, negative = inhibition [2] 5.21% | Potency [3] | activity, negative = inhibition [4] -0.424% | Potency [5] > 46 µM | Potency [6] | Potency [7] | Potency [11] | activity change, negative = inhibition [9] 7.94% | outcome [10]
3.44%: max response [9, 14]
13.9%: max response [9, 15]
active: Potency [8] 15.8 µM

O=C(c1ccco1)N1CCC2(CC1)CN(c1ccccn1)C2
11.7%: max response [9, 15]
3%: max response [9, 14]
inactive: Potency [1] > 11.4 µM | activity change, negative = inhibition [2] 2.14% | Potency [3] | activity, negative = inhibition [4] -14.8% | Potency [5] > 46 µM | Potency [6] | Potency [7] | Potency [11] | activity change, negative = inhibition [9] 5.94% | outcome [10]
active: Potency [8] 10 µM

c1ccc(-c2cccc(N3CCC4(CCNCC4)CC3)c2)cc1
-17%: max response [9, 14]
active: Potency [3] 15.8 µM
inactive: Potency [1] > 11.4 µM | activity change, negative = inhibition [2] -2.96% | activity, negative = inhibition [4] -2.71% | Potency [5] > 46 µM | Potency [6] | Potency [7] | Potency [8] | activity change, negative = inhibition [9] 2.27% | outcome [10]
-12.4%: max response [9, 15]

Cn1cccc1C(=O)N1CCC2(CCCN(Cc3ccccc3)C2)CC1
inactive: Potency [1] > 11.4 µM | activity change, negative = inhibition [2] -4.68% | Potency [3] | activity, negative = inhibition [4] -3.12% | Potency [5] > 46 µM | Potency [6] | Potency [7] | Potency [8] | activity change, negative = inhibition [9] 3.59% | outcome [10]
2.52%: max response [9, 14]
8.85%: max response [9, 15]

COc1ccc(C(=O)N2CCC3(CC2)CCN(C(c2ccccc2)c2ccccc2)CC3)cc1
inactive: Potency [1] > 11.4 µM | activity change, negative = inhibition [2] 4.01% | Potency [3] | activity, negative = inhibition [4] -17.5% | Potency [5] > 46 µM | Potency [6] | Potency [7] | Potency [11] | activity change, negative = inhibition [9] 2.48% | outcome [10]
13.4%: max response [9, 14]
21.1%: max response [9, 15]
active: Potency [8] 3.16 µM

O=C(c1ccco1)N1CCC2(CCN(Cc3ccccc3)CC2)CC1
active: Potency [8] 20 µM | Potency [12] 3.98 µM
inactive: Potency [1] > 11.4 µM | activity change, negative = inhibition [2] -4.92% | Potency [3] | activity, negative = inhibition [4] -6.84% | Potency [5] > 46 µM | Potency [6] | Potency [7] | Potency [11] | activity change, negative = inhibition [9] -0.6% | outcome [10]
1.54%: max response [9, 15]
-0.833%: max response [9, 14]

CC(C)CN1CCCC2(CCN(C(=O)c3cccc(F)c3)CC2)C1
18.6%: max response [9, 14]
inactive: Potency [1] > 11.4 µM | activity change, negative = inhibition [2] -3.93% | Potency [3] | activity, negative = inhibition [4] -0.516% | Potency [5] > 46 µM | Potency [6] | Potency [7] | Potency [8] | activity change, negative = inhibition [9] 2.15% | outcome [10]
24.2%: max response [9, 15]

c1ccc(C(c2ccccc2)N2CCCC3(CCNCC3)C2)cc1
-12.4%: max response [9, 14]
-10.8%: max response [9, 15]
inactive: Potency [1] > 11.4 µM | activity change, negative = inhibition [2] -3.1% | activity, negative = inhibition [4] 4.89% | Potency [5] > 46 µM | Potency [6] | Potency [7] | Potency [8] | activation [13] 19.3% | activity change, negative = inhibition [9] -1.73% | outcome [10]
active: Potency [3] 7.94 µM | Potency [11] 1.26 µM
